Bioassay records from PubChem.
The list is not random: actives were taken first. Their share in the collection is about 1.7%.
Imprint erasure: qHTS Assay for Compounds that Induce Erasure of Genomic Imprints. mouse ES Peg3-LacZ reporter, beta-gal luminescence, 40 h. Potency, µM (titrated, usually from 60.7 µM), inactives show at the top dose activity change, positive = activation, hits mostly activators. 110,000 tested, 0.02% active. AID 1948, 2009
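Imprint erasure is scored as LacZ activity from the silenced maternal Peg3 allele in feeder-free female ES cells cultured 40 h with LIF. Luminescence is normalized to in-plate negative controls and fitted to the Hill equation.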
p53ts 32C kill: qHTS Screen for Compounds that Selectively Target Cancer Cells with p53 Mutations: Cytotoxicity of p53ts Cells at the Permissive Temperature; H1299-p53A138V at 32C, ATP luminescence viability, 24 h; Potency, µM (doses to about 46.1 µM), for the others: top-dose activity change, negative = cytotoxicity, hits mostly cytotoxic; 130,000 tested, 0.93% active; AID 924, 2007;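 note: 0% = DMSO and -100% = full killing by reference compound; nearly all actives have a fitted effect of over 55% in size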
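Cells: H1299 p53ts (A138V), 600/well, pre-incubated 16–30 h at 37C. Cpd up to 46 uM, 24 h, 32C. Readout: ATPlite luminescence, 20 min RT. Normalization: DMSO vs tamoxifen 100 uM. AC50 by Hill equation.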
IkB sig inh: IkB Signaling | 110,000 tested, 0.04% active | AID 445, 2006 | ABC-DLBCL IkBa-CBG/CBR dual luciferase ratio, 4 h; response scale: scaled: untreated 0%, proteasome inhibitor 100% | Potency, µM (titrated, usually from 57.1 µM), without a hit: at the highest dose IkBa stabilization activation; active = well fitted curve in the direction sought with a large enough effect in the signal ratio, not every such curve was filed as active; inconclusive = small, poorly fitted or top-dose-only effect, or a change in a side signal; the % refers to the signal ratio;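 note: the direction sought is a rising ratio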
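Curves were fitted separately to fusion (green), unfused (red) and ratio luminescence, then classed by r2, magnitude and activity. Cells: OCI-Ly3, 4 h compound plus doxycycline at 37C; 10 uM MG-132 defined full response.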
p53ts 39C tox: qHTS Screen for Compounds that Selectively Target Cancer Cells with p53 Mutations: Cytotoxicity of p53ts Cells at the Nonpermissive Temperature; H1299-p53A138V viability at 39C, ATP luminescence, 24 h; Potency, µM (doses to about 46.1 µM), for inactives: at the highest dose activity change, negative = cell killing, most hits filed as cytotoxic; 130,000 tested, 1.5% active; AID 902, 2007; note: % is set by controls: 0 for no effect and ±100 for the full control effect; nearly all actives have a fitted effect of over 55% in size
Numbers without * were called inactive; ? = inconclusive; · = no result shown; ! = not active in a repeat; [ ] = remark or other dose. Unless noted, calls come from the whole dose curve; as a rule, active = well fitted curve in the direction sought with a large enough effect; inconclusive = small, poorly fitted or top-dose-only effect, or another doubt; inactive = no such curve, though single readings can be large; an effect the other way counts as inactive or inconclusive. Potency is the fitted concentration of half-maximal effect.

SMILES | Imprint erasure | p53ts 32C kill | IkB sig inh | p53ts 39C tox
COc1ccc2oc(=O)c(C(=O)Nc3cccc(C(=O)O)c3)cc2c1 | -89%[10.9 µM] | 7.9µM* | ? | 5µM*
CCOc1ccc2nc(C)cc(Nc3ccccc3OCC)c2c1 | -18%[10.9 µM] | -30% | 0% | 7.9µM*
COc1ccccc1NC(=O)c1cc2ccc3cccnc3c2[nH]1 | -12%[10.9 µM] | 10µM* | 15% | 7.9µM*
Cn1c(CSCc2ccc(F)cc2)nnc1SCC(=O)Nc1nccs1 | -20% | 9% | 3% | 9%
CO[C@@H]1/C=C\O[C@]2(C)Oc3c(C)c(O)c4c(O)c(cc(O)c4c3C2=O)NC(=O)/C(C)=C\C=C/[C@H](C)[C@@H](O)[C@H](C)[C@H](O)[C@H](C)[C@H](OC(C)=O)[C@@H]1C | · | -7%[9.22 µM] | -2%[11.4 µM] | -2%[9.22 µM]
CC1(C)[C@@H](O)CC[C@@]2(C)[C@H]1CC[C@]1(C)[C@H]2C(=O)C=C2[C@@H]3C[C@@](C)(C(=O)O)CC[C@]3(C)CC[C@@]21C | · | · | 1%[11.4 µM] | ·
CCOC(=O)c1ccc(-c2ccc(/C=C(\C#N)c3nc4ccc(C)cc4[nH]3)o2)cc1 | -41%[10.9 µM] | ? | ? | 3.2µM*
CCCCCCCC[N+](CCCCCCCC)(CCCCCCCC)CCCCCCCC | -17% | ? | ? | 16µM*
CCc1ccc(Nc2cc(C)nc3nc(Cc4ccc(Cl)cc4)nn23)cc1 | -14%[10.9 µM] | -12% | ? | 20µM*
O=C(Nc1cccc(Cl)c1)c1cc(-c2ccc3c(c2)OCCO3)on1 | -63%[10.9 µM] | ? | ? | 4µM*
c1ccc(-c2nc(-c3ccccn3)no2)cc1 | · | 5.6µM* | · | 7.1µM*
Cc1cccc(C)c1NC(=O)c1cc2sccc2n1Cc1ccc(F)cc1 | 12%[10.9 µM] | -17% | 1% | 13µM*
CC(C)c1nnc(NC(=O)c2nc(SCc3ccc(F)cc3)ncc2Cl)s1 | -11%[10.9 µM] | -3% | 6% | -20%
CC(=O)c1cccc(NS(=O)(=O)c2ccc(N/C=C/C(=O)c3ccc(F)cc3)cc2)c1 | · | · | · | -19%
CC(C)NC(=O)C(c1ccccc1)N1Cc2ccccc2C1=O (configuration not stated) | · | -4% | · | ·
Cc1ccc(C(=O)Nc2nnc(SCC(=O)N3CCCc4ccccc43)s2)cc1 | · | · | · | 0.56µM*
CN(Cc1ccccc1)C(=O)CSc1c2c(nc3ccc(Cl)cc13)CCCC2 | 3%[10.9 µM] | 22µM* | ? | ?
CCCCS(=O)(=O)c1oc(-c2cccs2)nc1S(=O)(=O)c1ccc(F)cc1 | -38%[10.9 µM] | 20µM* | ? | 3.2µM*
O=C(O)c1cc2c(cc1S(=O)(=O)O)[C@H]1[C@@H](C3[C@H]2[C@@]2(Cl)C(Cl)=C(Cl)C3(Cl)C2(Cl)Cl)[C@]2(Cl)C(Cl)=C(Cl)C1(Cl)C2(Cl)Cl (some centres not stated) | 3%[10.9 µM] | · | · | ·
Cc1ccc(-n2ncc(C(=O)NCCN3CCC(Cc4ccccc4)CC3)c2C2CCN(C(=O)OC(C)(C)C)CC2)cc1 | -24%[10.9 µM] | ? | ? | 7.9µM*
O=C(NCc1cccnc1)C1CCN(Cc2cc3ccccc3n2Cc2ccccc2)CC1 | -13%[10.9 µM] | 11% | 0% | 4%
CC(=O)c1sc(Nc2nc3ccc(F)cc3s2)nc1C | -47% | 20µM* | ? | ?
Cc1cc(NCCCn2ccnc2)n2ncc(-c3ccccc3)c2n1 | -50% | 3.2µM* | 4% | 4µM*
OC[C@@H]1O[C@@H](n2cnc3c(N[C@@H]4C[C@@H]5CC[C@H]4C5)ncnc32)[C@@H](O)[C@H]1O | · | -10% | 5% | 6%
O=C(Nn1cnnc1)c1cc(-c2ccccn2)nc2ccccc12 | -3% | -25% | 3% | -17%
SMILES | Imprint erasure | p53ts 32C kill | IkB sig inh | p53ts 39C tox
CS(=O)(=O)c1ncc(Cl)c(C(=O)N(Cc2ccc(Cl)cc2)Cc2ccco2)n1 | -40%[10.9 µM] | 28µM* | ? | 3.2µM*
CC(C(=O)NCc1cccc(Br)c1)n1ncn2cccc2c1=O (configuration not stated) | -22%[10.9 µM] | ? | ? | 13µM*
O=C(Nc1cccc(C(=O)N2CCCCC2)c1)c1nsc2ccccc12 | -8%[10.9 µM] | 16µM* | 1% | 10µM*
COc1ccc2c(c1OC)C(=O)N(c1cccc(C)c1)C2 | -50% | 7.9µM* | 3% | 5µM*
CCCN(CCC)C(=O)CSc1c2c(nc3ccc(Cl)cc13)CCCC2 | -15%[10.9 µM] | 20µM* | ? | ?
COc1cccc(-c2cc(C(=O)Nn3cnnc3)c3ccccc3n2)c1 | -21% | 4µM* | 4% | 5µM*
O=C(O)C=Cc1ccc(Cn2ccnc2)cc1 | -6% | -6% | 1% | -23%
COc1cc(/C=C(\C#N)c2nc3ccccc3[nH]2)ccc1OCc1cccc(C(F)(F)F)c1 | -26%[10.9 µM] | 13µM* | -1% | 3.2µM*
c1ccc(-c2noc(-c3cccc4ccccc34)n2)nc1 | -77% | ? | ? | ?
O=C(Nc1ccc2oc(-c3ccc4ccccc4c3)nc2c1)c1cc(Br)ccc1Cl | -12%[10.9 µM] | -24% | 3% | ?
Cc1cc(N2CCN(C)CC2)nc2ccc(NC(=O)Nc3ccccc3Br)cc12 | -11%[10.9 µM] | 16µM* | 1% | 13µM*
COc1ccc(CC(=O)Nc2cccc(-c3nnc(-c4cccc(C)c4)o3)c2)cc1OC | -47% | 13µM* | ? | ?
CCN(CCCNC(=O)c1cc2c(=O)n(C)c3ccccc3c2s1)Cc1ccccc1 | -7%[10.9 µM] | 1% | ? | 13µM*
COc1ccccc1N1CCN(c2nc(-c3ccccc3)cc(C(F)(F)F)n2)CC1 | -8% | -4% | 0% | 18%
Cc1cc(C)c2nc3c(c([C@H](O)C4CCCCN4)c2c1)CC/C3=C/c1ccc(Cl)cc1 (some centres not stated) | -15%[10.9 µM] | · | · | ·
Cc1cccc(-c2nnc(NC(=O)c3ccc(Cl)cc3)o2)c1 | 1% | 6% | 7.9µM* | ?
COc1ccc(OC)c([C@H]2Nc3ccccc3NC3=C2C(=O)CC(C)(C)C3)c1Br | · | · | 0%[11.4 µM] | ·
Cc1ccc(NC(=O)c2ccccc2)s1 | -75% | 4µM* | 13% | 7.9µM*
CNCC[C@@H](Oc1ccccc1C)c1ccccc1 | -26% | -1% | 1% | -24%
Cc1ccc(C)c(CNC(=O)c2ccc3c(c2)nc2n3CCCCC2)c1 | -10%[10.9 µM] | ? | ? | ?
CCOc1ccccc1NC(=O)c1nc(S(=O)(=O)Cc2cccc(C)c2)ncc1Cl | -40%[10.9 µM] | 16µM* | ? | 3.2µM*
Cc1ccccc1CCNC(=O)c1ccc2c(c1)nc1n2CCC(C)C1 (configuration not stated) | -2%[10.9 µM] | 13µM* | -1% | 13µM*
Cc1cc(N2CCN(C)CC2)nc2ccc(NC(=O)Nc3ccccc3)cc12 | -5%[10.9 µM] | ? | 0% | ?
Cc1noc(C)c1-c1cc(NCCN2CCOCC2)ncn1 | ? | 3% | 2%[11.4 µM] | -17%
